# Experimental data taken from ChEMBL document CHEMBL5606460, “ASAP - DENV-2 NS2B-NS3 protease fluorescence single point” (2024).
# In all, about 2,000 compounds went through this assay and about 110 (5.5%) showed an effect of 50% or more. The sample holds strong results, similar compounds and a random draw of the others, so the mix is not that of the screen.
# Target: Genome polyprotein (dengue virus type 2) (UniProt P29990)
# [1] = Thailand/16681/1984, Concentration 25.0 uM, Number of replicates 1.0
smiles,measurement,setting,value
CCCCCC(=O)N[C@H](C(=O)NCc1ccc(NC(=N)N)cc1)c1ccc(OCc2ccccc2)cc1,inhibition,"Thailand/16681/1984, Concentration 49.5 uM, Number of replicates 2.0, Standard deviation 0.35669280924008506 %",0.374%
same,inhibition,"Thailand/16681/1984, Concentration 99.01 uM, Number of replicates 2.0, Standard deviation 0.1951319007042223 %",2.1%
same,inhibition,"Thailand/16681/1984, Concentration 198.0 uM, Number of replicates 2.0, Standard deviation 2.320076788942105 %",11.9%
NC(=O)c1cccc(NC(=O)[C@@H](NC(=O)OCc2ccccc2)c2ccc(OCc3ccccc3)cc2)c1,inhibition,"Thailand/16681/1984, Concentration 49.5 uM, Number of replicates 2.0, Standard deviation 9.041969593425012 %",3.65%
same,inhibition,"Thailand/16681/1984, Concentration 99.01 uM, Number of replicates 2.0, Standard deviation 1.1271011381219709 %",9.06%
same,inhibition,"Thailand/16681/1984, Concentration 198.0 uM, Number of replicates 2.0, Standard deviation 1.277025907644923 %",16%
NCc1cccc(NC(=O)[C@@H](NC(=O)OCc2ccccc2)c2ccc(OCc3ccccc3)cc2)c1,inhibition,"Thailand/16681/1984, Concentration 49.5 uM, Number of replicates 2.0, Standard deviation 0.05193031216203084 %",99.8%
same,inhibition,"Thailand/16681/1984, Concentration 99.01 uM, Number of replicates 2.0, Standard deviation 0.07343936624368645 %",99.8%
same,inhibition,"Thailand/16681/1984, Concentration 198.0 uM, Number of replicates 2.0, Standard deviation 0.025182910572653226 %",99.6%
CCCCCC(=O)N[C@H](C(=O)NCc1ccc(N)nc1)c1ccc(OCc2ccccc2)cc1,inhibition,"Thailand/16681/1984, Concentration 49.5 uM, Number of replicates 2.0, Standard deviation 0.5514996049599625 %",-5.35%
same,inhibition,"Thailand/16681/1984, Concentration 99.01 uM, Number of replicates 2.0, Standard deviation 6.42872691267386 %",2.25%
same,inhibition,"Thailand/16681/1984, Concentration 198.0 uM, Number of replicates 2.0, Standard deviation 0.7744386054656718 %",-1.4%
CCCCCC(=O)N[C@H](C(=O)NCc1cccc(CN)c1)c1ccc(OCc2ccccc2)cc1,inhibition,"Thailand/16681/1984, Concentration 49.5 uM, Number of replicates 2.0, Standard deviation 0.6286197397778024 %",-3.44%
same,inhibition,"Thailand/16681/1984, Concentration 99.01 uM, Number of replicates 2.0, Standard deviation 10.030102962525104 %",65.8%
same,inhibition,"Thailand/16681/1984, Concentration 198.0 uM, Number of replicates 2.0, Standard deviation 0.2962336766184579 %",98.7%
NCc1cccc(NC(=O)[C@@H](NC(=O)OCc2ccccc2)c2ccc(Br)cc2)c1,inhibition,"Thailand/16681/1984, Concentration 49.5 uM, Number of replicates 2.0, Standard deviation 0.0939294781157427 %",-4.11%
same,inhibition,"Thailand/16681/1984, Concentration 99.01 uM, Number of replicates 2.0, Standard deviation 0.02096957442071617 %",99.8%
same,inhibition,"Thailand/16681/1984, Concentration 198.0 uM, Number of replicates 2.0, Standard deviation 0.044447729264800756 %",99.8%
NCc1cccc(NC(=O)[C@@H](NC(=O)OCc2ccccc2)c2ccc(F)c(F)c2)c1,inhibition,"Thailand/16681/1984, Concentration 49.5 uM, Number of replicates 2.0, Standard deviation 1.4013065114851189 %",-6.54%
same,inhibition,"Thailand/16681/1984, Concentration 99.01 uM, Number of replicates 2.0, Standard deviation 2.1722806038563465 %",-6.15%
same,inhibition,"Thailand/16681/1984, Concentration 198.0 uM, Number of replicates 2.0, Standard deviation 2.359590386651735 %",-2.47%
O=Cc1ccc(N2CCC(C(=O)N3CCC(=C4c5ccc(Cl)cc5CCc5cccnc54)CC3)CC2)cc1,inhibition,[1],-7.77%
Cc1cc(CO)c2cccc(Cc3cccc(C(=O)N4CC[C@@H](O)C4)c3)c2n1,inhibition,"Thailand/16681/1984, Concentration 49.95 uM, Number of replicates 2.0, Standard deviation 0.8940031033980441 %",-6.42%
same,inhibition,"Thailand/16681/1984, Concentration 99.9 uM, Number of replicates 2.0, Standard deviation 1.7851314545528572 %",-4.22%
Cc1cc(NC(=O)c2[nH]c([C@H]3CCCNC3)nc2C)n[nH]1,inhibition,"Thailand/16681/1984, Concentration 49.5 uM, Number of replicates 2.0, Standard deviation 0.1819338679741269 %",-0.694%
same,inhibition,"Thailand/16681/1984, Concentration 99.01 uM, Number of replicates 2.0, Standard deviation 0.4335851561467917 %",-1.03%
same,inhibition,"Thailand/16681/1984, Concentration 198.0 uM, Number of replicates 2.0, Standard deviation 0.7148425402027826 %",-1.18%
O=Cc1ccc(N2CCC(C(=O)Nc3nnc(Cl)cc3Br)CC2)cc1,inhibition,[1],33%
Cc1cc(CO)c2cccc(Cc3cccc(NC(=O)c4cccc(Cn5cncn5)c4)c3)c2n1,inhibition,"Thailand/16681/1984, Concentration 49.95 uM, Number of replicates 2.0, Standard deviation 0.03445572300723204 %",-2.36%
same,inhibition,"Thailand/16681/1984, Concentration 99.9 uM, Number of replicates 2.0, Standard deviation 1.2505418184916173 %",1.37%
O=Cc1ccc(N2CCC(C(=O)NCC(=O)c3ccccc3F)CC2)cc1,inhibition,[1],12.6%
O=Cc1ccc(N2CCC(C(=O)N[C@@H]3CCCN(Cc4ccccc4)C3)CC2)cc1,inhibition,[1],13.3%
CSCC[C@H](NC(=O)OC(C)(C)C)C(=O)N1CCC[C@H]1C(=O)N1CCNCC1,inhibition,"Thailand/16681/1984, Concentration 49.5 uM, Number of replicates 2.0, Standard deviation 0.18656479510110988 %",-1.01%
same,inhibition,"Thailand/16681/1984, Concentration 99.01 uM, Number of replicates 2.0, Standard deviation 0.6673278690655411 %",-1.03%
same,inhibition,"Thailand/16681/1984, Concentration 198.0 uM, Number of replicates 2.0, Standard deviation 0.6237960118923063 %",-0.61%
CNC(=O)C[C@@H](C)NS(=O)(=O)c1ccc(Oc2ccccc2Cl)cc1,inhibition,"Thailand/16681/1984, Concentration 49.5 uM, Number of replicates 2.0, Standard deviation 1.3030195128486834 %",0.058%
same,inhibition,"Thailand/16681/1984, Concentration 99.01 uM, Number of replicates 2.0, Standard deviation 1.4693139392091605 %",1.01%
same,inhibition,"Thailand/16681/1984, Concentration 198.0 uM, Number of replicates 2.0, Standard deviation 0.5754244321045655 %",1.94%
CCN(Cc1cnn(CC)c1)C(=O)C1CCN(c2ccc(C=O)cc2)CC1,inhibition,[1],12.7%
NCc1ccc(NC(=O)[C@@H](NC(=O)OCc2ccccc2)c2ccc(OCc3ccccc3)cc2)cc1,inhibition,"Thailand/16681/1984, Concentration 49.5 uM, Number of replicates 2.0, Standard deviation 0.2921733335266154 %",1.85%
same,inhibition,"Thailand/16681/1984, Concentration 99.01 uM, Number of replicates 2.0, Standard deviation 0.5182536650923871 %",1.48%
same,inhibition,"Thailand/16681/1984, Concentration 198.0 uM, Number of replicates 2.0, Standard deviation 0.5806748336109616 %",1.92%
NCc1cccc(CNC(=O)[C@@H](NC(=O)OCc2ccccc2)c2ccc(OCc3ccccc3)cc2)c1,inhibition,"Thailand/16681/1984, Concentration 49.5 uM, Number of replicates 2.0, Standard deviation 0.05305782465339428 %",100%
same,inhibition,"Thailand/16681/1984, Concentration 99.01 uM, Number of replicates 2.0, Standard deviation 0.03132758391075349 %",99.6%
same,inhibition,"Thailand/16681/1984, Concentration 198.0 uM, Number of replicates 2.0, Standard deviation 0.04155072348555595 %",99.5%
O=C(N[C@H](C(=O)O)c1ccc(OCc2ccccc2)cc1)OCc1ccccc1,inhibition,"Thailand/16681/1984, Concentration 49.5 uM, Number of replicates 2.0, Standard deviation 1.5755205914644184 %",1.16%
same,inhibition,"Thailand/16681/1984, Concentration 99.01 uM, Number of replicates 2.0, Standard deviation 1.1157080020325059 %",3.53%
same,inhibition,"Thailand/16681/1984, Concentration 198.0 uM, Number of replicates 2.0, Standard deviation 0.14215963415330513 %",10.6%
Cc1cc(CO)c2cccc(Cc3ccccc3C(=O)N(c3ncccn3)S(=O)(=O)c3ccc(N)cc3)c2n1,inhibition,"Thailand/16681/1984, Concentration 49.95 uM, Number of replicates 2.0, Standard deviation 1.284948840815395 %",27.7%
same,inhibition,"Thailand/16681/1984, Concentration 99.9 uM, Number of replicates 2.0, Standard deviation 0.4850893215235289 %",47.5%
Cc1cc(CO)c2cccc(Cc3cccc(C(=O)N(c4ncccn4)S(=O)(=O)c4ccc(N)cc4)c3)c2n1,inhibition,"Thailand/16681/1984, Concentration 49.95 uM, Number of replicates 2.0, Standard deviation 1.2554851591331873 %",27.5%
same,inhibition,"Thailand/16681/1984, Concentration 99.9 uM, Number of replicates 2.0, Standard deviation 1.7606970720097574 %",55.5%
Cc1cc(CO)c2cccc(CC(=O)NCc3ccc(S(N)(=O)=O)cc3)c2n1,inhibition,"Thailand/16681/1984, Concentration 49.95 uM, Number of replicates 2.0, Standard deviation 1.717051818740604 %",21.3%
same,inhibition,"Thailand/16681/1984, Concentration 99.9 uM, Number of replicates 2.0, Standard deviation 5.294472274247832 %",43.7%
Cc1cc(CO)c2cccc(Cc3cccc(C(=O)NCc4ccc(S(N)(=O)=O)cc4)c3)c2n1,inhibition,"Thailand/16681/1984, Concentration 49.95 uM, Number of replicates 2.0, Standard deviation 0.214877109175697 %",5.4%
same,inhibition,"Thailand/16681/1984, Concentration 99.9 uM, Number of replicates 2.0, Standard deviation 0.2579967069502225 %",18%
Cc1cc(CO)c2cccc(NC(=O)NCc3ccc(N)cc3)c2n1,inhibition,"Thailand/16681/1984, Concentration 49.95 uM, Number of replicates 2.0, Standard deviation 1.081774899946809 %",4.55%
same,inhibition,"Thailand/16681/1984, Concentration 99.9 uM, Number of replicates 2.0, Standard deviation 2.6483447678271466 %",14.1%
Cc1cc(CO)c2cccc(CC(=O)N(c3ncccn3)S(=O)(=O)c3ccc(N)cc3)c2n1,inhibition,"Thailand/16681/1984, Concentration 49.95 uM, Number of replicates 2.0, Standard deviation 0.013152514133703636 %",99.6%
same,inhibition,"Thailand/16681/1984, Concentration 99.9 uM, Number of replicates 2.0, Standard deviation 0.02076996694616858 %",99.4%
CC(=O)N[C@@H](CCCCN)C(=O)Nc1cccc(Cc2cccc3c(CO)cc(C)nc23)c1,inhibition,"Thailand/16681/1984, Concentration 49.95 uM, Number of replicates 2.0, Standard deviation 0.858525740782908 %",-3.5%
same,inhibition,"Thailand/16681/1984, Concentration 99.9 uM, Number of replicates 2.0, Standard deviation 1.064156674332285 %",6.38%
